# Measurements: PubChem BioAssay (NCI)
# Where “and” joins values, the source holds several entries; their conditions need not be identical. Equal values may be shown once. The panel holds about 83,000 compounds, 20% with a hit somewhere; the sample as a whole holds those more often.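 For each line, cells grew in 96-well plates with the test compound present at a single concentration for 48 hours.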 A number with no mark means an inactive call. Calls of active or inactive are those of the source. The calls were made as follows: active = growth percent below 10; inactive = the rest.
# Key:
# Assay in all cases: NCI-60 one-dose screen, 48 h (100 = growth as untreated, 0 = no growth, -100 = all killed)
# Conditions in all cases: 10 µM unless noted
# NCI-H23 lung = system: NCI-H23 lung
# NCI-H226 lung = system: NCI-H226 lung
# NCI-H322M lung = system: NCI-H322M lung
# HOP-62 NSCLC = system: HOP-62 NSCLC
# NCI-H460 lung = system: NCI-H460 lung
# HOP-92 NSCLC = system: HOP-92 NSCLC
# NCI-H522 lung = system: NCI-H522 lung
# A549/ATCC NSCLC = system: A549/ATCC NSCLC
# 786-0 renal = system: 786-0 renal
# COLO 205 colon = system: COLO 205 colon
SMILES,growth (NCI-H23 lung),growth (NCI-H226 lung),growth (NCI-H322M lung),growth (HOP-62 NSCLC),growth (NCI-H460 lung),growth (HOP-92 NSCLC),growth (NCI-H522 lung),growth (A549/ATCC NSCLC),growth (786-0 renal),growth (COLO 205 colon)
CN1CCN(Cc2ccc(NC(=O)c3nc4ccc5[nH]ncc5c4c4c3CCCC4)cc2C(F)(F)F)CC1,-21.9% (active),73.4%,19%,-75.9% (active),-58.6% (active),-79.9% (active),-70.7% (active),-83.1% (active),-85.4% (active),-86.8% (active)
CN(C)C1CCN(C(=O)c2ccc(NC(=O)Nc3ccc(-c4nc(N5CCOCC5)c5cccn5n4)cc3)cc2)CC1,15.5%,-7.75% (active),-9.27% (active),-12.9% (active),6.48% (active),,14.6%,3.9% (active),-18.6% (active),-3.31% (active)
COC1/C=C/OC2(C)Oc3c(C)c(O)c4c(O)c(c(C=NOC(c5ccccc5)c5ccccc5)c(O)c4c3C2=O)NC(=O)/C(C)=C/C=C/C(C)C(O)C(C)C(O)C(C)C(OC(C)=O)C1C (stereo not given),21.8%,20.3%,47.4%,-89.5% (active),2.85% (active),,13%,16.3%,12.2%,-88.2% (active)
Cc1ccc(C(=O)Nc2ccc(CN3CCN(C)CC3)c(C(F)(F)F)c2)cc1C#Cc1cnc(N)cc1C#N,-40.7% (active),9.78% (active),12.4%,-69.7% (active),-80.7% (active),,-72.7% (active),-84.7% (active),-73.8% (active),-64.9% (active)
O=C(c1cccc(Br)c1)N1CCN(c2ccnc3cc(Cl)ccc23)CC1,79.7%,87.3%,92%,95.3%,100%,,45.1%,73.8%,71.9%,93.7%
Cc1cc2nc(C(Cl)Cl)nc(-c3ccc(Cl)cc3)n2n1,-19.9% (active),67%,-32.5% (active),-8.28% (active),-49.4% (active),,3.6% (active),0.301% (active),45%,-37.2% (active)
CC/C(=C(/c1ccc(O)cc1)c1ccc(OCCN2CCCCCC2)cc1)c1ccc(Cl)cc1,80.4%,89.2%,84.1%,98.8%,46%,,90.2%,70.6%,18.4%,4.48% (active)
O=C(/C=C/c1ccc(F)cc1)Nc1ncc(Cc2ccc(F)cc2)s1,61.5%,70%,41.4%,,17%,71.5%,19.1%,38.1%,46.7%,23.8%
CCCCC1=C(Br)C(=O)c2nc(C)ccc2C1=O,92.8%,91.2%,88.8%,89.9%,98.8%,,62.5%,92%,95.2%,37.1%
C/C=C(\C)C(=O)N[C@H]1CC[C@]2(C)C3CC[C@@]4(C)C(CC[C@@H]4C(C)N(C)C)C3CCC2[C@H]1OC(C)=O (stereo not given in full),-8.02% (active),-2.69% (active),-48.5% (active),,-86.4% (active),-49.4% (active),6.83% (active),-17.8% (active),-88.8% (active),-90.7% (active)
CS(=O)(=O)Nc1cc(-c2ccc3ncnc(Nc4ccc(F)c(Cl)c4)c3c2)cnc1Cl,16.9%,17.6%,3.88% (active),,10.6%,-23.6% (active),14%,1.72% (active),7.37% (active),-57.2% (active)
COc1ccc(C/C(C)=C(\c2ccc(O)cc2)c2ccc(OCCCN(C)C)cc2)cc1,91.8%,94.2%,94%,111%,93.7%,,91.5%,90.6%,101%,97%
C=C(C)[C@@H]1CC[C@]2(C(=O)O)CC[C@]3(C)[C@H](CC[C@@H]4[C@@]5(C)CCC(N)C(C)(C)[C@@H]5CC[C@]43C)[C@@H]12 (stereo not given in full),81.5%,100%,68.9%,80.4%,33.1%,,11.7%,47.9%,0.398% (active),-21.4% (active)
CCCCn1c(C(=O)c2c[nH]c3ccccc23)n[nH]c1=S,92.6%,92.5%,96.7%,86%,98.7%,,83.3%,92.3%,102%,106%
c1cc(NCCCCN2CCOCC2)c2ccc3c(ccc4c(NCCN5CCOCC5)ccnc43)c2n1,70.7%,79.6%,72.9%,81.5%,40.8%,,82.5%,75.9%,79.5%,90.5%
Clc1ccc(/C=N\N2CCCCCC2)cc1,97.8%,93.8% and 125%,104%,105% and 95.9%,108% and 119%,,123% and 83.6%,94.2% and 104%,101% and 97.5%,124% and 130%
Cc1nnc(NS(=O)(=O)c2ccc(N=Nc3ccc(N)nc3N)cc2)s1,100% and 110%,111% and 110%,114% and 92.8%,113%,110% and 112%,,96.7%,97.1% and 112%,102% and 99.8%,110%
O=C(CN1C(=O)S/C(=C\C(Cl)=C\c2ccccc2)C1=O)NCCCn1ccnc1,24%,41.9%,90.8%,84.9%,68.5%,,-3.5% (active),85.2%,9.43% (active),4.93% (active)
O=C(CN1C(=O)S/C(=C\C(Cl)=C\c2ccccc2)C1=O)NC1C=CS(=O)(=O)C1 (stereo not given),16.7%,-21.7% (active),88.9%,86.5%,54%,,-46.2% (active),68.5%,-74.4% (active),-21.8% (active)
O=C(N/N=C/c1ccc(O)cc1O)c1cccc(Nc2ccnc(C(F)(F)F)c2)c1,27.5%,40.5%,22.7%,,22.2%,44.1%,41.5%,55.9%,5.8% (active),43%
COc1ccc(Nc2ncnc3ccc(-c4cncc(NS(C)(=O)=O)c4)cc23)cc1Cl,35.4%,56%,54.6%,39.2%,75.9%,,9.61% (active),64.5%,58.3%,30.2%
COc1ccc(/C=C/C(=O)c2cc3c(N)c(C(=O)Nc4ccccc4Cl)sc3nc2C)cc1,52.3%,27.4%,62.3%,45.3%,32.6%,,15.4%,33.8%,-20.4% (active),69.8%
O=C1C(c2c[nH]c3ccccc23)=C(c2coc3cc(Br)ccc23)C(=O)N1O,93.1%,87.1%,97.1%,104%,97.2%,,89.4%,98.4%,94.6%,117%
c1ccc(-c2cc(-c3cc(-c4ccccc4)on3)no2)cc1,74.9%,98.8%,89.9%,107%,45%,,62.2%,78.9%,106%,94.2%
O=Nc1c(O)ccc2ccccc12,89.7%,93.2% and 97.4%,97.1%,117% and 101%,96.4% and 106%,,41.8% and 86.2%,72.2% and 100%,92.1% and 104%,71.1% and 110%
C#CCOc1cccc(Nc2ncc3ncn(C4CCN(C(=O)CCl)C4)c3n2)c1 (stereo not given),45.2% [6.25 µM],23.3% [6.25 µM],78.6% [6.25 µM],,72.1% [6.25 µM],73% [6.25 µM],-77.4% [6.25 µM] (active),78.5% [6.25 µM],-4.37% [6.25 µM] (active),-84% [6.25 µM] (active)
